Assay results as given in PubChem BioAssay (NCI).
The panel holds about 79,000 compounds, 15% with a hit somewhere; the sample as a whole holds those more often. Cut-off read from the data, not from the text of the source: active = growth inhibition above about 70%; inactive = the rest.

Tests used:
[1] = NCI Yeast Anticancer Drug Screen. Data for the rad50 strain (AID 155);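 note: 0% = growth of vehicle-only cultures of the same strain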; settings: S. cerevisiae rad50 strain growth inhibition; at 50.0 µM; hits give high values
Summary of the method: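 A DNA repair-deficient yeast mutant serves as the test organism; compound-induced growth inhibition is calculated against vehicle-treated cells.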

[2] = NCI Yeast Anticancer Drug Screen. Data for the mec2-1 strain (AID 157); settings: S. cerevisiae mec2-1 strain, at 50.0 µM, hits give high values
Summary of the method: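 Growth inhibition is read against vehicle-treated controls after compound exposure of the mec2-1 yeast strain, which is defective in DNA damage repair or cell cycle control.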

[3] = NCI Yeast Anticancer Drug Screen. Data for the sgs1 mgt1 strain (AID 161);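 note: 0% = growth of cultures given vehicle only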; settings: S. cerevisiae sgs1 mgt1 strain, at 50.0 µM, hits give high values
Summary of the method: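 Percent growth inhibition was derived by comparing compound-exposed mutant yeast with vehicle-exposed cultures. The strain carries alterations in DNA damage repair.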

[4] = NCI Yeast Anticancer Drug Screen. Data for the cln2 rad14 strain (AID 165);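 note: 0% = growth equal to vehicle treated cultures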; settings: S. cerevisiae cln2 rad14 strain, at 50.0 µM, hits give high values
Summary of the method: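 Growth inhibition, relative to vehicle-treated controls, is the read-out. The test organism is a yeast strain with defined genetic alterations, cln2 rad14.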

[5] = NCI Yeast Anticancer Drug Screen. Data for the bub3 strain (AID 167); settings: S. cerevisiae bub3 mutant strain, at 50.0 µM, hits give high values
Summary of the method: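 Inhibition values come from growth of compound-treated mutant yeast normalised to vehicle-treated controls.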

[6] = NCI Yeast Anticancer Drug Screen. Data for the mlh1 rad18 strain (AID 175); settings: S. cerevisiae mlh1 rad18 strain growth inhibition; at 50.0 µM; hits give high values
Summary of the method: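 Cells of a genetically altered yeast strain, deficient in DNA damage repair, were treated with compound. Their growth was then compared with that of vehicle-treated cultures to give inhibition.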

Measured: growth inhibition

O=C1CCC2CCC(=O)N12
inactive: [1] 1.25% | [2] -2.2% | [3] -10.3% | [4] 2.1% | [5] -11.2% | [6] 5.65%

Cc1ccc2c(c1)C(=O)c1cc(C)cc(C(=O)O)c1-2
inactive: [1] -22.6% | [2] -5.05% | [3] 4.5% | [4] -40% | [5] 1.65% | [6] -16.7%

COCCc1ccncc1
inactive: [1] -0.85% | [2] -35.3% | [3] -31.3% | [4] -6.45% | [5] -15.8% | [6] -7.9%

C=C1CCCCCCCCCCC12SCCCS2
inactive: [1] -42.1% | [2] 7.6% | [3] -25.7% | [4] -11.9% | [5] 20% | [6] -26.6%

CC1(C)CCC2(C(=O)OC3OC(CO)C(O)C(O)C3O)CCC3(CO)C(=CCC4C5(C)CC(O)C(O)C(C)(C(=O)OC6OC(CO)C(O)C(O)C6O)C5CCC43C)C2C1 (stereo unspecified)
inactive: [1] 2.3% | [2] 4.45% | [3] 17.6% | [4] 23.2% | [5] 19.3% | [6] -92.2%

CN1CCc2c1nc(-c1ccc(Cl)cc1)c1c2N(C)CC1
inactive: [1] 5.15% | [2] 1.5% | [3] 0% | [4] 9% | [5] -9.55% | [6] -7.35%

CCc1c(C#N)c(=O)[nH]c(=O)n1CCN1CCN(C(=O)NCCCCCCNC(=O)N2CCN(CCn3c(CC)c(C#N)c(=O)[nH]c3=O)CC2)CC1
inactive: [1] 4.6% | [2] 2.55% | [3] -14.4% | [4] -23.6% | [5] 2.7% | [6] -26.1%

N#C/C(=C1\N=C(c2ccccc2O)Oc2ccccc21)c1ccc([N+](=O)[O-])cc1
inactive: [1] 6.85% | [2] -11.9% | [3] 13.1% | [4] -0.7% | [5] 4.35% | [6] -13.6%

CNC(=O)C1CCC(=O)N1CN(C(C)=O)c1ccccc1 (stereo unspecified)
inactive: [1] 3.85% | [2] 13.9% | [3] -12.9% | [4] 13.7% | [5] -13.9% | [6] -63.5%

C=C1CN=C(Nc2ccc(F)cc2F)S1
inactive: [1] -0.15% | [2] 7.3% | [3] -14.6% | [4] 8.15% | [5] 1.75% | [6] 2.65%

O=C1Sc2ccccc2C(=O)N2CCCC12 (stereo unspecified)
inactive: [1] -20.8% | [2] -8.25% | [3] -11.5% | [4] 3.2% | [5] 8.2% | [6] -10.2%

Cc1nn(-c2ccccc2)c2c1CC(=O)Nc1ccccc1-2
inactive: [1] -14.1% | [2] -29.1% | [3] -11.5% | [4] -26.8% | [5] -37.6% | [6] 9.15%

N#Cc1nc(CC(=O)c2ccccc2Cl)c(CC(=O)c2ccccc2Cl)nc1C#N
inactive: [1] 22.4% | [2] 20.1% | [3] 5.6% | [4] 25.4% | [5] 13.4% | [6] 19.4%

O=C(O)C1CSC2(CCCN(Cc3ccccc3)C2)N1 (stereo unspecified)
inactive: [1] -17.7% | [2] -29.4% | [3] -5.85% | [4] -3.7% | [5] -17.1% | [6] 5.2%

CCC(C(=O)O)c1ccc(-c2ccccc2)cc1 (stereo unspecified)
inactive: [1] 24.6% | [2] 24.1% | [3] 19.1% | [4] 23.1% | [5] 24.4% | [6] 9.5%

O=C1C2C3CC4C5CC(C1C53)C42 (stereo unspecified)
inactive: [1] 4.85% | [2] -7.45% | [3] 3.35% | [4] 5.05% | [5] -5.4% | [6] 1.7%

CCC(C)C1CCCCC1OC(=O)CCl (stereo unspecified)
inactive: [1] -5.45% | [2] -14.8% | [3] -16.3% | [4] 0.05% | [5] -9.55% | [6] -18.6%

C/C=C/C(=O)Nc1cc(C(F)(F)F)ccc1Cl
inactive: [1] 26.6% | [2] -2.3% | [3] -44.5% | [4] 10.8% | [5] 1.4% | [6] 9.15%

CN(C)N=Nc1c(Cl)cccc1Cl
inactive: [1] 3.35% | [2] 26.7% | [3] -6.6% | [4] -13% | [5] 2.35% | [6] 7.75%

COc1cc(C2SCC(=O)N2c2ccc(-n3c(-c4ccccc4)nc4ccccc4c3=O)cc2)cc(OC)c1OC (stereo unspecified)
inactive: [1] -17.3% | [2] -8.85% | [3] -4.4% | [4] -7.8% | [5] 8.05% | [6] 4.5%

O=C1NC(=O)C2C1C1C=C3c4ccccc4N(c4ccccc4)C32[C@H]2C(=O)NC(=O)[C@@H]12 (stereo partly specified)
inactive: [1] -3.4% | [2] -13.2% | [3] 7.15% | [4] 24.9% | [5] 17.4% | [6] -4.9%
